Measured values reported in PubChem BioAssay (NCI).
About 83,000 compounds went through this panel and 20% of them were active in at least one assay; those are over-represented in the sample as a whole.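 Treatment: one concentration, 48 hours, 96-well format. Scoring: percent growth, with anything below 10 considered active.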 A number with no mark means an inactive call. The source made the active and inactive calls.

Assays:
Test in all cases: NCI-60 one-dose screen, 48 h (100 = growth as untreated, 0 = no growth, -100 = all killed)
Settings in all cases: 10 µM
NCI-H23 lung = tested on: NCI-H23 lung
NCI-H226 lung = tested on: NCI-H226 lung
NCI-H322M lung = tested on: NCI-H322M lung
HOP-62 NSCLC = tested on: HOP-62 NSCLC
NCI-H460 lung = tested on: NCI-H460 lung
HOP-92 NSCLC = tested on: HOP-92 NSCLC
NCI-H522 lung = tested on: NCI-H522 lung
A549/ATCC NSCLC = tested on: A549/ATCC NSCLC
786-0 renal = tested on: 786-0 renal
COLO 205 colon = tested on: COLO 205 colon

| Structure (SMILES) | growth (NCI-H23 lung) | growth (NCI-H226 lung) | growth (NCI-H322M lung) | growth (HOP-62 NSCLC) | growth (NCI-H460 lung) | growth (HOP-92 NSCLC) | growth (NCI-H522 lung) | growth (A549/ATCC NSCLC) | growth (786-0 renal) | growth (COLO 205 colon) |
| --- | --- | --- | --- | --- | --- | --- | --- | --- | --- | --- |
| CN1C(=O)N(C)C2SC(N/N=C/c3ccccc3)=NC21 (stereo unspecified) | 79.5% | 98.1% | 98.3% | 76.9% | 68.9% | 111% | 60.4% | 72.4% | 82.3% | 92.5% |
| O=C(Nc1ccc(OCc2ccccc2)cc1)Nc1ccc(Cl)c(C(F)(F)F)c1 | -5.44% (active) | -27.7% (active) | 7% (active) | 5.97% (active) | 3.69% (active) | -38.7% (active) | -20.3% (active) | 5.97% (active) | 17.9% | -72.7% (active) |
| Cc1cc(=O)oc2cc(OCCCCOc3ccc(/C=C/C(=O)Nc4cccc(Cl)c4)cc3)ccc12 | 57.2% | 35.9% | 87.4% | 54.9% | 54.4% | 50.9% | 60.3% | 55.4% | 54.7% | 62.3% |
| O=C(CSc1nnc(-c2c[nH]c3ccccc23)n1-c1ccccc1)Nc1ccc(C(=O)/C=C/c2cccc([N+](=O)[O-])c2)cc1 | 86.2% | 72.7% | 100% | 98.2% | 99.2% | 104% | 82.1% | 97.2% | 101% | 119% |
| Cc1noc2c(Cc3ccccc3)nn(CC(=O)N/N=C/c3ccc(Cl)cc3)c(=O)c12 | 79.1% | 14.5% | 96.3% | 34.9% | 10.4% | 9.05% (active) | 83.9% | 20.4% | -23.9% (active) | 51.8% |
| O=c1[nH]c2ccc(Cl)cc2cc1CSc1ccc(Nc2nccc(-c3ccc4ccccc4c3)n2)cc1 | 81.9% | 50.5% | 95.5% | 85.8% | 20.8% | 88.1% | 80.5% | 22.7% | 64.8% | 31.8% |
| Cc1ccc(C(=O)NCCCNc2nc(Nc3ccc(N4CCN(C)CC4)cc3)nc3ccsc23)cc1 | 53.4% | 68.7% | 64.3% | 73.7% | 49.2% | 27.1% | 73.2% | 54.5% | -11.6% (active) | 32.7% |
| O=C(Nc1ccncc1)c1ccc(-n2c(=O)[nH]c3ccccc3c2=O)cc1 | 80.1% | 87.4% | 97.6% | 99% | 110% | 77.1% | 84.9% | 106% | 94.2% | 102% |
| CC1CC(c2ccc(N(C)C)cc2)=NN1c1nc(O)c(C2=c3cc(Br)ccc3=NC2=O)s1 (stereo unspecified) | 1.13% (active) | 77.8% | 112% | 92.7% | 63.8% | 83.8% | 70.2% | 72.6% | 94% | 99.7% |
| O=c1cc(-c2ccccc2)oc2cc(OCCCNCc3ccccc3)cc(O)c12 | -91% (active) | 46.4% | 31% | 21.3% | -53.4% (active) | -9.75% (active) | -62.6% (active) | 26.2% | -48% (active) | -88% (active) |
| O=C(CNc1nc(-c2ccccc2)cs1)Nc1ccc(Cl)cc1[N+](=O)[O-] | -57.3% (active) | -54.2% (active) | 35.7% | -27.7% (active) | 5.09% (active) | -14.2% (active) | -82.8% (active) | 12.6% | 4.95% (active) | -64.7% (active) |
| CCCCSc1nc(Nc2ccc(/C(C)=N/NC(N)=S)cc2)c(C#N)c(-c2ccc(OC)cc2)n1 | 31.4% | -6.28% (active) | 74.8% | 54.4% | 46.5% | -4.59% (active) | 85.7% | 47.4% | -71.5% (active) | 125% |
| Cc1noc2c(Cc3ccccc3)nn(CC(=O)N/N=C/c3ccc(F)cc3)c(=O)c12 | 78.4% | 29% | 84.6% | 14.7% | 28.9% | -12.7% (active) | 85.8% | 45.3% | -2.13% (active) | 72.5% |
| CCCS(=O)(=O)c1oc(-c2ccc(F)cc2)nc1S(=O)(=O)c1ccc(F)cc1 | -42.1% (active) | 64.7% | 89.8% | 84% | 61.7% | -80.6% (active) | -92.9% (active) | 82.5% | -52.2% (active) | -92.1% (active) |
| O=C1NC(=NC23CC4CC(CC(C4)C2)C3)N/C1=C\c1ccc2ncoc2c1 | -49.7% (active) | 21.4% | 3.73% (active) | 13.2% | 13.7% | 15.3% | -17.3% (active) | 10% | 14.4% | -34.4% (active) |
| COc1cc(C2CC(c3ccc(C)cc3)=Nc3c(N)nc(N)nc3N2)ccc1Oc1nc(Nc2ccc(F)cc2)nc(N(C)C)n1 (stereo unspecified) | 73% | 61.4% | 86.6% | 93.9% | 37.7% | 9.32% (active) | 87.3% | 88.1% | 50.4% | 48.1% |
| Cc1ccc(C(C)C)cc1NC(=O)c1ccccc1O | 11.8% | 26.6% | 55% | 54.4% | 30.8% | -4.4% (active) | 20.6% | 47.8% | 58.8% | 100% |
| O=c1[nH]c2ccccc2cc1CSc1ccc(Nc2nccc(-c3ccc4c(c3)OCO4)n2)cc1 | 86.1% | 74% | 97.7% | 84% | 83.1% | 78.6% | 96.9% | – | 84.7% | 71.6% |
| COc1ccc([C@H]2C(C(=O)c3ccc(Cl)cc3)C3(N[C@@H]2c2ccccc2)C(=O)Nc2ccc(Cl)cc23)cc1 (stereo partly specified) | -56.2% (active) | -56.4% (active) | 20% | -57.2% (active) | -11.7% (active) | -26.7% (active) | -1.74% (active) | – | -12% (active) | -89.5% (active) |
| Cc1ccc(CSc2nc(Cl)c(C#N)c(-c3ccc(F)cc3)n2)cc1 | 87.8% | 53.5% | 86.7% | 96.4% | 86.5% | 54.6% | 62.5% | – | 78.7% | 77.3% |
| O=C(CSc1nnc(-c2ccc3nc(-c4ccccc4)[nH]c3c2)o1)Nc1ccc(Br)cc1 | 54.2% | 80.2% | 86.3% | 92.2% | 6.71% (active) | 135% | 61.2% | – | 66.7% | 81.1% |
| CN1CCN(Cc2ccc(NC(=O)c3cncc(C#Cc4cnc5ccc(N[C@@H]6CCOC6)nn45)c3)cc2C(F)(F)F)CC1 | -81.3% (active) | -94.9% (active) | -99.2% (active) | -75.5% (active) | -30% (active) | -82% (active) | -71.6% (active) | – | -77.4% (active) | -65.5% (active) |
| CN1CCN(c2ccc(C(=O)/C=C/c3ccc(OC(F)F)cc3)cc2)CC1 | 27.8% | 27.7% | 70.6% | 95.6% | 49.2% | 61.6% | 83.5% | – | 61.6% | 34.8% |
| COc1ccc(/C=C/C(=O)c2ccc(NC(=O)CN3C(=O)NC(C)(c4ccccc4)C3=O)cc2)cc1 (stereo unspecified) | 83.8% | 80.3% | 105% | 95.1% | 102% | 120% | 86.8% | 85.9% | 81.2% | 106% |
| CC(=O)c1cc(C(=O)N2c3ccccc3Sc3ccccc32)n2ccc(C)cc12 | 42% | 40.2% | 72.2% | 58.6% | 12.3% | 38.1% | 49.6% | – | 44.5% | 67.7% |
| COc1cc(/C=C/C(=O)c2cc(OC)c(OC)c(OC)c2)ccc1Oc1nc(Nc2ccc(F)cc2)nc(N(C)C)n1 | -23.7% (active) | 17.9% | 9.59% (active) | -44.5% (active) | -23% (active) | -42.3% (active) | -82.7% (active) | – | -94.1% (active) | 7.64% (active) |
| N#Cc1c(Cl)nc(SCc2ccc(F)cc2)nc1-c1ccc(F)cc1 | 95.7% | 71.3% | 92.2% | 101% | 103% | 74.8% | 74.6% | – | 95.4% | 120% |
